The text below walks through data of the supplement of paper PMC6555819.

Holding throughout (experiment): PBM binding z-score (relative to random genomic background probes); higher = stronger binding; sequences stand for … in GC…GCGATTGACAGCGTAGAATGAAGG
Assay [1] concerns FXR:RXRa (NR concentration 270 nM, RXRa partner concentration 90 nM). In short, it runs like this: (§1)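 Ligand-free nuclear receptor dimers were bound for 1 h to custom Agilent 4×180K protein-binding microarrays. Detection used antibodies against each partner (one per run). Binding z-scores rest on regression-normalized fluorescence, with random background probes as the reference.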

For assay [2], the system named is LXRa:RXRa (NR concentration 270 nM, RXRa partner concentration 90 nM). Summed up:
as §1

Assay [3] relates to LXRa homodimer (NR concentration 270 nM). In short, it runs like this: as §1
For assay [4], the system named is LXRb:RXRa (NR concentration 270 nM, RXRa partner concentration 90 nM). In short, it runs like this:
as §1

For assay [5], the system named is LXRb homodimer (NR concentration 270 nM). In short, it runs like this:
as §1

The subject of assay [6] is PPARa:RXRa (NR concentration 270 nM, RXRa partner concentration 90 nM). In short, it runs like this:
as §1

For assay [7], the system named is PPARg:RXRa (NR concentration 180 nM, RXRa partner concentration 90 nM). Summed up: as §1
Assay [8] deals with PPARg:RXRa 270nM:90nM, anti-RXR (NR concentration 270 nM, RXRa partner concentration 90 nM). Summed up:
as §1

Assay [9] concerns PPARg:RXRa 30nM:10nM, anti-RXR (NR concentration 30 nM, RXRa partner concentration 10 nM). In short, it runs like this: as §1
The test system of assay [10] is PPARg:RXRa 90nM:30nM, anti-RXR (NR concentration 90 nM, RXRa partner concentration 30 nM). Summed up: as §1
Assay [11] concerns PPARg:RXRa DBDmut IVT, anti-RXR (DBD mutation: RXRa K156A/R161A, NR concentration 270 nM, RXRa partner concentration 90 nM). Summed up: as §1
In assay [12] the test system is PPARg:RXRa IVT, anti-PPARg (NR concentration 270 nM, RXRa partner concentration 90 nM). Summed up: as §1
Assay [13] has as its system PPARg DBDmut:RXRa IVT, anti-PPARg (DBD mutation: PPARg1 K132A/R137A, NR concentration 270 nM, RXRa partner concentration 90 nM). In short, it runs like this:
as §1

Assay [14] has as its system PPARg DBDmut IVT, anti-PPARg (DBD mutation: PPARg1 K132A/R137A, NR concentration 270 nM). Summed up: as §1
The subject of assay [15] is PPARg homodimer (NR concentration 180 nM). In short, it runs like this: as §1
The subject of assay [16] is PXR:RXRa (NR concentration 270 nM, RXRa partner concentration 90 nM). Summed up:
as §1

Assay [17] deals with PXR homodimer (NR concentration 270 nM). Summed up: as §1
Assay [18] deals with RARa:RXR (NR concentration 270 nM, RXRa partner concentration 90 nM). Summed up:
as §1

For assay [19], the system named is RARa homodimer (NR concentration 270 nM). Summed up:
as §1

In assay [20] the test system is RARb:RXRa (NR concentration 270 nM, RXRa partner concentration 90 nM). Summed up: as §1

For the sequence TGAATGAGGTTATAAGATCGGGGAACGTTGCAAA, the PBM binding z-score is 1.36 in assay [1]; 1.27 in [2]; -0.276 in assay [3]; 1.05 in [4]; 0.228 in assay [5]; 2.6 in [6]. Also, the PBM binding z-score came out at 0.897 in assay [7]; 1.59 in assay [8]; 0.637 in assay [9]; 1.13 in [10]; 1.5 in assay [11]; 1.78 in [12]. The PBM binding z-score is 1.32 in [13]; 0.272 in [14]; -0.104 in [15]; 0.636 in assay [16]; -0.242 in assay [17]; 1.05 in [18]. Also, the PBM binding z-score in [19] is -0.252; in [20], 1.08.
As for TCATATAGGTAAACAGGTGACAGTCCGTAAGTTA, the PBM binding z-score in [1] was 0.832; in assay [2], 0.858; in [3], 0.306; in assay [4], 0.84; in assay [5], -0.213; in assay [6] it was 2.24. In addition, the PBM binding z-score in assay [7] was determined as 2.52; in assay [8], 3.35; in assay [9], 4.16; in assay [10] it was 3.91; in assay [11], 4.87; in assay [12], 4.6. In addition, the PBM binding z-score in assay [13] worked out at 1.49; in assay [14] it was 1.05; in assay [15], 0.856; in assay [16] it was 0.915; in assay [17], 0.237; in assay [18], 0.971. Also, the PBM binding z-score in assay [19] amounted to 0.875; in assay [20] it was 0.779.
Take CGAACTCGGTCAGAACAGGACAGTGAAGGATGAT: the PBM binding z-score in assay [1] is 0.127; in assay [2], 0.0151; in assay [3], 0.0405; in [4] it was -0.32; in [5], -0.669; in assay [6], 0.415. Further, the PBM binding z-score in assay [7] came to 0.904; in assay [8], 0.142; in [9], 0.197; in assay [10], 0.033; in assay [11], 1.72; in assay [12] it was 1.11. In addition, the PBM binding z-score in assay [13] was -0.0702; in [14] it was 0.48; in [15], 0.274; in assay [16] it was -0.108; in [17] it was -0.225; in [18], 0.713. Moreover, the PBM binding z-score in assay [19] is -0.378; in assay [20] it was 1.55.
Regarding CAAACTAGTTCAAGGTCAAAGTCGGTTTGTGCCA, the PBM binding z-score worked out at 5.67 in assay [1]; 5.81 in assay [2]; 6.22 in [3]; 4.81 in assay [4]; 1.76 in [5]; 5.13 in assay [6]. Besides, the PBM binding z-score in [7] is 3.27; in assay [8], 3.88; in [9], 1.53; in assay [10] it was 3.03; in assay [11], 2.12; in assay [12] it was 3.26. For the same sequence, the PBM binding z-score in assay [13] is 0.529; in assay [14] it was -0.205; in assay [15], 3.85; in assay [16], 5.23; in [17] it was 3.52; in assay [18], 5.1. The results for the PBM binding z-score in assay [19] and in assay [20] were 0.936 and 4.34, respectively.
Consider TCATATAGTTAATACAGGTGAAAGTCGGCATCTA, for which the PBM binding z-score was found to be 1.36 in [1]; 1.88 in [2]; 0.641 in [3]; 1.3 in [4]; 0.448 in assay [5]; 1.8 in assay [6]. Besides, the PBM binding z-score in assay [7] stood at 1.13; in assay [8], 2.41; in [9], 4.54; in assay [10] it was 3.7; in [11], 2.82; in [12], 1.74. In addition, the PBM binding z-score in [13] is 1.53; in assay [14], 1.48; in assay [15], 1.32; in assay [16], 1.05; in assay [17], 0.721; in assay [18], 1.59. Moreover, the PBM binding z-score in assay [19] was 2.34; in assay [20] it was 0.914.
In the case of ATACCCAGGTGATCGTGAGGTCGTTGATACTAAC, the PBM binding z-score in assay [1] was 1.37; in [2], 1.07; in assay [3], 0.85; in [4], 1.07; in assay [5], -0.141; in assay [6] it was 1.35. The PBM binding z-score was 0.596 in assay [7]; 0.875 in assay [8]; -0.0532 in [9]; 0.317 in assay [10]; -0.291 in assay [11]; 1.1 in assay [12]. In addition, the PBM binding z-score in [13] was 0.599; in [14], 0.838; in [15], 0.843; in assay [16], 2.35; in assay [17] it was 1.32; in assay [18] it was 1.95. In addition, the PBM binding z-score in [19] is -0.274; in [20] it was 0.914.
Consider GCTTTTAGATCAAGGTTAAGAAAGACTAAGCTAA, for which the PBM binding z-score in [1] was 0.411; in assay [2] it was 1.15; in [3], -0.245; in assay [4], 0.993; in [5] it was 0.252; in assay [6] it was 1.49. Also, the PBM binding z-score in assay [7] was 0.495; in [8], 1.1; in assay [9], 0.053; in [10] it was 0.706; in assay [11] it was 0.974; in [12] it was 0.787. The PBM binding z-score in assay [13] turned out to be 0.785; in assay [14], 0.404; in assay [15], 0.294; in assay [16] it was 0.507; in assay [17], 0.294; in assay [18], 1.07. The PBM binding z-score in assay [19] worked out at 0.203; in assay [20], 1.04.
